Each structure is given as a SMILES string. Results filed as inconclusive are left out. Active and inactive are the calls of the source. Unless noted, the call rests on the fitted dose curve; in most records, active means well fitted curve in the direction sought with a large enough effect; inconclusive means small, poorly fitted or top-dose-only effect, or another doubt; inactive means no such curve, though single readings can be large; an effect the other way counts as inactive or inconclusive.

Five compounds from PubChem BioAssay (NCATS) can be followed below.

Assay [1] has as its target Estrogen receptor (Homo sapiens) (UniProt P03372). As to the kind of experiment: qHTS assay for small molecule agonists of estrogen receptor alpha signaling (AID 588514; calls by dose curve;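 further: 0% = vehicle only and 100% = reference agonist; nearly all actives have a fitted effect of over 70% in size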). The procedure, abridged: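 ER-alpha-UAS-bla GripTite HEK 293 cells in medium with 2% charcoal/dextran-treated FBS were treated with compound titrations at 37 C for 18 hrs; beta-lactamase reporter read by CCF4 fluorescence after 2 hrs at RT.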
(Quantitative high-throughput screening tests each substance at several concentrations.)

Assay [2] addresses Glucocorticoid receptor (Homo sapiens) (UniProt P04150). As to the kind of experiment: qHTS assay for small molecule agonists of glucocorticoid receptor signaling (AID 588532; active means well fitted curve in the direction sought with a large enough effect in the signal ratio, with a control signal flat; the % refers to the signal ratio;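 further: 100% = dexamethasone at 0.1 µM and 0% = DMSO only wells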). The settings on record: HeLa MMTV-bla, beta-lactamase ratio, agonist, 18 h; activation: stronger effect = higher value, percent of dexamethasone control, DMSO zero. An outline of the steps:
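MMTV-bla HeLa, beta-lactamase reporter; medium with 1% charcoal/dextran-stripped FBS; cpds up to 92 uM, 18 h, 37 C; CCF4 readout 460/530 nm; Hill fit → EC50, efficacy vs 0.1 uM dexamethasone = 100%.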

Assay [3] has as its target Peroxisome proliferator-activated receptor delta (Homo sapiens) (UniProt Q03181). As to the kind of experiment: qHTS assay for small molecule agonists of peroxisome proliferator-activated receptor delta signaling (AID 588534; calls by dose curve;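 further: 0% = DMSO basal wells and 100% = positive control agonist at 10 µM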). An outline of the steps: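 Cell-based beta-lactamase reporter assay run in agonist mode: cells seeded and incubated 5 hrs at 37 C, compounds added and incubated 18 hrs at 37 C. CCF4 dye fluorescence read after 2 hrs at RT; EC50 and efficacy from Hill fits.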

For assay [4], the target named is Peroxisome proliferator-activated receptor gamma (Homo sapiens) (UniProt P37231). As to the kind of experiment: qHTS assay for small molecule agonists of peroxisome proliferator-activated receptor gamma signaling (AID 588536; active means well fitted curve in the direction sought with a large enough effect in the signal ratio, with a control signal flat, not every such curve was filed as active; the % refers to the signal ratio;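 further: 0% = DMSO basal wells and 100% = rosiglitazone at 2 µM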). The procedure, abridged: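 PPAR-gamma-UAS-bla HEK293 cells in medium with 1% charcoal/dextran-treated FBS were exposed to compounds for 16 h at 37 C. Beta-lactamase activity was read with CCF4 substrate (405 nm excitation, 460/530 nm emission).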
Chain of Peroxisome proliferator-activated receptor gamma (Homo sapiens) (P37231 whole entry, looked up): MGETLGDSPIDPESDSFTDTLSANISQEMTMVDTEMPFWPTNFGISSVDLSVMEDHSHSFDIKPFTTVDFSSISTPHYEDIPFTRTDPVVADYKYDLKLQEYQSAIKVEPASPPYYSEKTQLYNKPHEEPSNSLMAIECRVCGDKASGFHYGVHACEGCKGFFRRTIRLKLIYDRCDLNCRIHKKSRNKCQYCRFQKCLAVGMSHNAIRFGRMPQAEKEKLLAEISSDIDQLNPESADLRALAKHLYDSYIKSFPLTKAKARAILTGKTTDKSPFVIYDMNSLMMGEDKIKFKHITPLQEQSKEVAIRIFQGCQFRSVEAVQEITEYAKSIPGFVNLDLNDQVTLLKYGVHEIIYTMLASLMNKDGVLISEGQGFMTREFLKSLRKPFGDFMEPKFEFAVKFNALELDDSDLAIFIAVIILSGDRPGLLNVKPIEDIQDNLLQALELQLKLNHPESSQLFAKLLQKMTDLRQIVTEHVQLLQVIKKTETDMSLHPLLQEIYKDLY

For assay [5], the target named is Retinoic acid receptor RXR-alpha (Homo sapiens) (UniProt P19793). As to the kind of experiment: qHTS assay for small molecule agonists of retinoid X receptor alpha signaling (AID 588544; calls by dose curve;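 further: 0% = DMSO basal wells and 100% = reference agonist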).
Chain of Retinoic acid receptor RXR-alpha (Homo sapiens) (P19793 whole entry, looked up): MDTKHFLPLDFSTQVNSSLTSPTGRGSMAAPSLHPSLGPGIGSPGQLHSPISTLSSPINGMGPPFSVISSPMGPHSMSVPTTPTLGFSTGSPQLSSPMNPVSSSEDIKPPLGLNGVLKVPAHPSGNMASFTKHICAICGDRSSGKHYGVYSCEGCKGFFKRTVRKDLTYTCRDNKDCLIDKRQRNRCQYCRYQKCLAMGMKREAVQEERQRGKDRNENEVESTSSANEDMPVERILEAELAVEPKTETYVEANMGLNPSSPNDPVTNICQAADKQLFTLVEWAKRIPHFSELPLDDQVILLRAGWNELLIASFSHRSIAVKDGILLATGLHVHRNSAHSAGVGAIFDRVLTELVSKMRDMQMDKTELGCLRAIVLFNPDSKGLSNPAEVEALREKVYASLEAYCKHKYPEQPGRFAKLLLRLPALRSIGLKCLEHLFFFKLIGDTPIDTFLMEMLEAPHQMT
Assay [6] is described as follows: qHTS assay for small molecule antagonists of retinoid X receptor alpha signaling (AID 588546; active means well fitted inhibition curve with a large enough effect in the signal ratio, with a control signal flat, not every such curve was filed as active; the % refers to the signal ratio;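 further: cells stimulated with 9-cis-retinoic acid as agonist; on the % scale 0 is the no-effect control and ±100 the full control effect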). The following applies: HEK293T RXRa-UAS-bla, beta-lactamase ratio, antagonist mode; measured here: W530 green channel, cytotoxicity proxy. The procedure, abridged:
(§1)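 Beta-lactamase reporter inhibition, read as CCF4 fluorescence ratio (ex 405, em 460/530 nm) after 2 h at RT. HEK293T UAS-bla cells, 2500/well, were stimulated with 9-cis-RA at 500 or 100 nM final alongside test compound for 18 h at 37 C.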

Assay [7] addresses Retinoic acid receptor RXR-alpha (Homo sapiens) (UniProt P19793). Described as above. The following applies: HEK293T RXRa-UAS-bla, beta-lactamase ratio, antagonist mode. An outline of the steps: as §1
Assay [8] can be described thus: qHTS assay for environmental chemicals that activate the Aryl hydrocarbon Receptor (AhR) signaling pathway (AID 651777). Further: % of control where 0% means no effect; nearly all actives have a fitted effect of over 15% in size. The following applies: 1A2-DRE human hepatoma cells, luciferase, 24 h; activation: stronger effect = higher value. The procedure, abridged: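 Luminescence (One-Glo, 30 min, room temperature) reports AhR-driven luciferase in stably transfected human hepatoma cells bearing DRE and CYP1A2 promoter. Cells (1,200/well) were treated with compound for 24 hr at 37 C in qHTS format.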

For assay [9], the target named is Peroxisome proliferator-activated receptor alpha (Homo sapiens) (UniProt Q07869). As to the kind of experiment: qHTS assay for small molecule agonists of the peroxisome proliferator-activated receptor alpha (PPARalpha) signaling pathway (AID 651778). Further: % of control where 0% means no effect. The settings on record: PathHunter PPARalpha complementation, chemiluminescence, 6 h; max response: stronger effect = higher value. An outline of the steps: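 Cells plated at 2,000/well and held overnight at 37 C, 5% CO2, then compound added by pin tool for 6 hr; after PathHunter detection reagent and 60 min at room temperature, chemiluminescence from enzyme complementation was read.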
Chain of Peroxisome proliferator-activated receptor alpha (Homo sapiens) (Q07869 whole entry, looked up): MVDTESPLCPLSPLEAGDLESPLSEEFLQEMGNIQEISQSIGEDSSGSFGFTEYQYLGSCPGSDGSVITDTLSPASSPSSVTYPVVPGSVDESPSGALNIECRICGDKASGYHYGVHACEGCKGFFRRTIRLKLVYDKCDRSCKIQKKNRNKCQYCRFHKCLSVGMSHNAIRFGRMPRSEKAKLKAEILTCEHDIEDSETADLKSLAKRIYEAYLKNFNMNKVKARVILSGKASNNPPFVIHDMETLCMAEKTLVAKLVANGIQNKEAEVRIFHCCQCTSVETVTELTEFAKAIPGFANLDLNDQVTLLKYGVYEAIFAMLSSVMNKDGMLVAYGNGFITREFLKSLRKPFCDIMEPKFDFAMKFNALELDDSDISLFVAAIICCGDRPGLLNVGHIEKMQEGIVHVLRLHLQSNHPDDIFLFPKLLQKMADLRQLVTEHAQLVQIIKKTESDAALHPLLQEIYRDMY

Assay [10] is described as follows: qHTS assay for small molecule agonists of the antioxidant response element (ARE) signaling pathway measured by Nrf2-dependant transcriptional activity (AID 720636; active means well fitted curve in the direction sought with a large enough effect in the repeat runs; an effect the other way counts as inactive or inconclusive; further: % of control where 0% means no effect). An outline of the steps:
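Nrf2-dependent transcription read as ONE-Glo luciferase signal from ARE-luc HepG2 reporter cells after 16 hr compound treatment at 37 C, 5% CO2, in assay medium with 1% dialyzed FBS.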

Assay [11] is described as follows: qHTS assay for small molecule agonists of the antioxidant response element (ARE) signaling pathway measured by Nrf2-dependant transcriptional activity - cell viability counter screen (AID 720653; active means well fitted curve in the direction sought with a large enough effect in the repeat runs; an effect the other way counts as inactive or inconclusive; further: on the % scale 0 is the no-effect control and ±100 the full control effect). The settings on record: ARE-bla HepG2 viability, CellTiter-Glo ATP luminescence, 16 h; max response: stronger effect = lower value. The procedure, abridged:
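ARE-bla HepG2 cells (2,000/well) rested 5 hrs at 37C/5% CO2, then exposed to compounds in DMSO for 16 hrs. Viability was read in the same wells as intracellular ATP by luminescence, 30 min at room temperature after reagent addition.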

Assay [12] is described as follows: qHTS assay for cell viability of HEK293 cells (AID 743288). Further: on the % scale 0 is the no-effect control and ±100 the full control effect; nearly all actives have a fitted effect of over 50% in size. The settings on record: ATP luminescence (CellTiter-Glo), 18 h; max response: stronger effect = lower value. The procedure, abridged:
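Parental HEK293 cells were seeded at 2,000 cells/well, rested at least 5 h at 37 C, then exposed to compounds in DMSO for 18 h at 37 C. Viability was read as ATP-dependent luciferase luminescence after 30 min at room temperature.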

For assay [13], the target named is Nuclear receptor subfamily 1 group I member 2 (Rattus norvegicus) (UniProt Q9R1A7). As to the kind of experiment: qHTS assay for small molecule activators of the rat pregnane X receptor (rPXR) signaling pathway (AID 651751; call rule not given here; further: 0% is about no effect). The settings on record: rPXR reporter cells, luciferase (One-Glo), 24 h.
Chain of Nuclear receptor subfamily 1 group I member 2 (Rattus norvegicus) (Q9R1A7 whole entry, looked up): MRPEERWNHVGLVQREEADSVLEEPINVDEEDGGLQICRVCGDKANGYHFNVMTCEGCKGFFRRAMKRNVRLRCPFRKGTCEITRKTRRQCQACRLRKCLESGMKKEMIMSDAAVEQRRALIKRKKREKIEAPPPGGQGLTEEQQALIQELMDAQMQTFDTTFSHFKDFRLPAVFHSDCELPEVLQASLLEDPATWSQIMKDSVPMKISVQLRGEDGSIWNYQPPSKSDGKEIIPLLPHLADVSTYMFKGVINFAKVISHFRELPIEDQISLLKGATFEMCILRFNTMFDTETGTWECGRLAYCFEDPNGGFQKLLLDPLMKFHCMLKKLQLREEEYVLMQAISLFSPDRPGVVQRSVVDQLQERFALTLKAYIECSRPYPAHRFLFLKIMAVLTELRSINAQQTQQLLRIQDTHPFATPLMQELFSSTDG
Assay [14] is described as follows: qHTS assay for small molecule antagonists of peroxisome proliferator-activated receptor delta signaling (AID 588535; active means well fitted inhibition curve with a large enough effect in the signal ratio, with a control signal flat, not every such curve was filed as active; the % refers to the signal ratio;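 on max response: cells co-treated with a PPAR-delta agonist as stimulator during compound exposure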). The following applies: HEK293T PPARd-UAS-bla, beta-lactamase FRET ratio, 18 h; 460 nm channel. The procedure, abridged:
(§2)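 GeneBLAzer PPAR-delta-UAS-bla HEK293T cells in medium with 2% charcoal/dextran FBS were preincubated 5 hrs at 37 C, then given compounds, incubated 18 hrs at 37 C, and read by CCF4 beta-lactamase fluorescence; IC50 from Hill fits.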

Assay [15] addresses Peroxisome proliferator-activated receptor delta (Homo sapiens) (UniProt Q03181). The description is as above. An outline of the steps:
as §2

The target of assay [16] is Thyroid hormone receptor beta (Homo sapiens) (UniProt P10828). As to the kind of experiment: qHTS assay for small molecule agonists of thyroid hormone receptor beta signaling (AID 588545; calls by dose curve;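 further: 0% = DMSO only and 100% = 10 nM T3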). The procedure, abridged:
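TR-UAS-bla GripTite HEK 293 cells (2500/well, medium with 2% charcoal/dextran FBS) were treated in agonist mode for 18 h at 37 C, titrated. Beta-lactamase was read by CCF4 ratio after 2 h; normalized to 10 nM T3 (100%) and DMSO, Hill-fitted for EC50 and efficacy.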

The nature of assay [17]: qHTS assay for small molecule activators of the p53 signaling pathway (AID 651743; active means well fitted activation curve with a large enough effect in the signal ratio, not every such curve was filed as active; the % refers to the signal ratio; further: potency means the concentration at half of the fitted maximal effect; on activation: series mostly up to about 92 µM; % of control where 0% means no effect). The following applies: HCT-116 p53RE-bla, beta-lactamase FRET ratio, 16 h; activation: stronger effect = higher value. An outline of the steps:
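p53RE-bla HCT-116 cells with a stably integrated beta-lactamase reporter under p53 response elements were plated, rested 5 hours at 37 C/5% CO2, then exposed to compounds in DMSO for 16 hours at 37 C. LiveBLAzer B/G FRET substrate was read after 2 hours at room temperature.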

Assay [18] can be described thus: qHTS assay for cell viability of the p53RE-bla HCT-116 cell line (AID 743292). Further: on the % scale 0 is the no-effect control and ±100 the full control effect; nearly all actives have a fitted effect of over 55% in size. The procedure, abridged: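 ATP-based luminescent viability (CellTiter-Glo, 30 min RT) after 16 h compound treatment at 37 C of p53RE-bla HCT-116 cells, seeded at 4,000 cells/well and rested 5 h before dosing.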
The target in assay [19] is Glucocorticoid receptor (Homo sapiens) (UniProt P04150). As to the kind of experiment: qHTS assay for small molecule antagonists of glucocorticoid receptor signaling (AID 588533; active means well fitted inhibition curve with a large enough effect in the signal ratio, with a control signal flat, not every such curve was filed as active; the % refers to the signal ratio;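 further: cells stimulated with 2 nM dexamethasone as agonist; on the % scale 0 is the no-effect control and ±100 the full control effect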). An outline of the steps: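 Antagonist-mode qHTS: compound titrations added to GRE-bla HeLa cells, then dexamethasone 2 nM final; 18 h, 37 C. CCF4 FRET fluorescence normalized to dexamethasone and DMSO; IC50 from Hill fit.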
Chain of Glucocorticoid receptor (Homo sapiens) (P04150 whole entry, looked up): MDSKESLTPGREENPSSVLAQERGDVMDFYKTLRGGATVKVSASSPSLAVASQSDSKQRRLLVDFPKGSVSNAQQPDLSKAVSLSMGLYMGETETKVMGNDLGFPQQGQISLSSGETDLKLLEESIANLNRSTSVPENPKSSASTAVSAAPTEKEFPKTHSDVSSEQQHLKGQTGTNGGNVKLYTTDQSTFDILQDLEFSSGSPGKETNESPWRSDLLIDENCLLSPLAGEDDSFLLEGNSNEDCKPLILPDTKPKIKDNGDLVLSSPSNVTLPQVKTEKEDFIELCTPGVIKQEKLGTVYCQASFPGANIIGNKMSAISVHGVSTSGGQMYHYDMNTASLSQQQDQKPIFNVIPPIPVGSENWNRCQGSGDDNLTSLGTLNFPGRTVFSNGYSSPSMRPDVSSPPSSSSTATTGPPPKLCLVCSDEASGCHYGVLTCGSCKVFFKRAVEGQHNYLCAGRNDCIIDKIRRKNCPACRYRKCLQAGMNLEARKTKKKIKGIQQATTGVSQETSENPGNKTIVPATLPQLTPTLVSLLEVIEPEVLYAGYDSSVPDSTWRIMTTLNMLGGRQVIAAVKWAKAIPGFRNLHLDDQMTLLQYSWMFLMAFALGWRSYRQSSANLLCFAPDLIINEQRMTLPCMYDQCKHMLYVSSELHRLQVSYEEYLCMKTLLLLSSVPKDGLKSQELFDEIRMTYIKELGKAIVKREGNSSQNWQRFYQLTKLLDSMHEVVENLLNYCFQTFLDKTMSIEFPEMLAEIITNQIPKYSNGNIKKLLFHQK

For assay [20], the target named is Thyroid hormone receptor beta (Homo sapiens) (UniProt P10828). As to the kind of experiment: qHTS assay for small molecule antagonists of thyroid hormone receptor beta signaling (AID 588547; active means well fitted inhibition curve with a large enough effect in the signal ratio, with a control signal flat, not every such curve was filed as active; the % refers to the signal ratio;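 further: cells stimulated with 0.4 nM T3 agonist during compound exposure; series mostly up to about 77 µM; on the % scale 0 is the no-effect control and ±100 the full control effect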). The following applies: TR-UAS-bla HEK293, beta-lactamase ratio, antagonist mode, 18 h. The procedure, abridged:
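TR-UAS-bla GripTite HEK293 cells in 2% charcoal/dextran FBS medium were preincubated 4 h at 37 C, given compound (0.59 nM to 92 uM) plus 0.4 nM T3 (final) for 18 h, then CCF4 for 2 h at RT; Hill fit gave IC50.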

Chain of Peroxisome proliferator-activated receptor delta (Homo sapiens) (Q03181 whole entry, looked up): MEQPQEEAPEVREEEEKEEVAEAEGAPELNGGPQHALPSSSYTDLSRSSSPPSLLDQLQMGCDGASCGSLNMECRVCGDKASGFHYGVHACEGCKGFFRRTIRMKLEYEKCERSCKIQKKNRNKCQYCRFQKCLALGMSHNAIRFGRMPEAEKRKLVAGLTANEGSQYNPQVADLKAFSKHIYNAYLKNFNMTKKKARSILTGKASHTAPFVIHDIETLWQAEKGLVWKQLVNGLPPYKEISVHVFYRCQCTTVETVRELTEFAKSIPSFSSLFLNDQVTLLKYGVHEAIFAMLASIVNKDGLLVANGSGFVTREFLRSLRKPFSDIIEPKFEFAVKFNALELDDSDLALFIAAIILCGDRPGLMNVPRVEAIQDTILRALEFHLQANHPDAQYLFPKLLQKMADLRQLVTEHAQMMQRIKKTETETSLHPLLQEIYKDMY
Chain of Estrogen receptor (Homo sapiens) (P03372 whole entry, looked up): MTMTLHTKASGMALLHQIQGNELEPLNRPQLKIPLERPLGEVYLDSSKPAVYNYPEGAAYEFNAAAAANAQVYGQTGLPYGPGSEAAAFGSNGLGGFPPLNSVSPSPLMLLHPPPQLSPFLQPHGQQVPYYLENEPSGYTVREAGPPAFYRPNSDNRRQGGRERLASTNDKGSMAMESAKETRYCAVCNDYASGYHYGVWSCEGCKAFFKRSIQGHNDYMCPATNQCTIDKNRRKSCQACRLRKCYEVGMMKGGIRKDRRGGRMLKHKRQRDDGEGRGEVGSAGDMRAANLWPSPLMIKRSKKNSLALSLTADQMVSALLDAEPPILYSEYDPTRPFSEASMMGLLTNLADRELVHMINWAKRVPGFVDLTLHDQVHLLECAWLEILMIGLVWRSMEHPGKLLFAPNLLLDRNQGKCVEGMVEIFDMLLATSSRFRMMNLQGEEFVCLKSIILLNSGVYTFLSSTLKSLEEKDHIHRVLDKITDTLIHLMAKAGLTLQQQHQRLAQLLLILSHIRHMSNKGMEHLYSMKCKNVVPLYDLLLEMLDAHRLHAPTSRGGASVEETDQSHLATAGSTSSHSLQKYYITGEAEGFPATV
Chain of Thyroid hormone receptor beta (Homo sapiens) (P10828 whole entry, looked up): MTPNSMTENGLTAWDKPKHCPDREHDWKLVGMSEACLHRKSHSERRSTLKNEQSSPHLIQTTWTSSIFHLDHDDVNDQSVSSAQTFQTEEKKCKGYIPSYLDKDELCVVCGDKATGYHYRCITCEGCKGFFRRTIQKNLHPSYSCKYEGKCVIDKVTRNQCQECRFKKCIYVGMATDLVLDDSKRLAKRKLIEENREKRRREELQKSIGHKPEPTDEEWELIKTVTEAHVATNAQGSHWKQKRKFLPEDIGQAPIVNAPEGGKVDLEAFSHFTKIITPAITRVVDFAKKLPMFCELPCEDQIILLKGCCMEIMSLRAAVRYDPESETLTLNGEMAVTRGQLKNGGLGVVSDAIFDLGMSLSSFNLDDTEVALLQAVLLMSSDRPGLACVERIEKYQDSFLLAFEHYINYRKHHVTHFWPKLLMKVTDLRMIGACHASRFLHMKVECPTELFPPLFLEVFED

On to `Cn1c(-c2ccccc2)cc(-c2ccccc2)[n+]1C`, for which the Potency entry in assay [1], in assay [4], in assay [5] and in [10] was “inactive” each time. The results for the activation in assay [2] and in [8] were -9.09% (inactive) and -2.45% (inactive), respectively. Further, the compound was classed as inactive in assay [3]. Also, the max response in assay [6] was 17.2%; in assay [7], -10.3% (inactive); in assay [9] it was -0.162% (inactive); in assay [11], -21.3% (inactive); in assay [12], 5.36% (inactive); in assay [13] it was -12.3% (inactive).

Consider `CNP(=O)(OC)Oc1ccc(C(C)(C)C)cc1Cl` (stereo unspecified), for which the Potency entry in assay [1], in assay [15], in [5], in assay [16] and in assay [18] was “inactive” throughout. The activation in assay [2] was 0.207% (inactive); in assay [17], 6.28% (inactive); in [8] it was 5.81% (inactive). Also, the outcome in assay [3] was inactive. The max response in [14] is 45%; in assay [6], 2.01%; in assay [7] it was 11.9% (inactive); in [9], -2.32% (inactive); in assay [11] it was 8.45% (inactive); in assay [12], -10.1% (inactive). Moreover, the max response in assay [13] is 11.5% (inactive).

For `O=C(Nc1ccccc1)Nc1cnns1`, the Potency result in assay [1], in assay [19], in assay [15], in assay [16] and in [18] was “inactive” in each case. In assay [3], the result was inactive. For the same compound, the max response in assay [14] is -10.7%; in assay [6], 1.32%; in assay [7] it was -46.6% (inactive); in assay [11], -2.01% (inactive); in [12], -16.6% (inactive). In assay [20], the activity change % (negative = inhibition) was 24.1% (inactive). Further, in assay [17], the activation is 2.3% (inactive).

Turning to `O=S(=O)(c1ccc(Cl)cc1)c1cc(Cl)c(Cl)cc1Cl`, the Potency entry in assay [1], in assay [19], in assay [16], in [10] and in assay [18] was “inactive” each time. Further, the figures for the activation in [2], in [17] and in [8] were 0.889% (inactive), 8.22% (inactive) and -2.98% (inactive), respectively. In addition, in assay [20], the activity change % (negative = inhibition) is 6.33% (inactive). Besides, the max response in assay [9] is -3.59% (inactive); in assay [11], -29.2% (inactive); in [12] it was -31.9% (inactive).

Regarding `CO/N=C(/C(=O)OC)c1ccccc1COc1ccccc1C`, the Potency result in [1], in [5], in assay [16], in assay [10] and in [18] was “inactive” each time. The activation in assay [2] was -0.293% (inactive); in assay [8] it was 13.1% (inactive). Further, in [20], the activity change % (negative = inhibition) was -29.5% (inactive). Moreover, in [17], the Potency was 25.1 µM (active). Also, the max response in assay [9] is 5.1% (inactive); in [11] it was -19.8% (inactive); in assay [12], -26.1% (inactive).
